# Experimental data published in paper PMC7862700, “An all-to-all approach to the identification of sequence-specific readers for epigenetic DNA modifications on cytosine”.
# Tests used:
# Experiment in all cases: DAPPL (digital affinity profiling via proximity ligation, sequencing); 10 mM Tris-HCl pH 7.5, 50 mM NaCl, 1 mM DTT, 4% glycerol, room temperature, 30 min; GST-TFs on glutathione beads, 16-mer random dsDNA library, 0.1% formaldehyde crosslink after washing; high values mean tight binding
# FLI1 = target: T1, FLI1 (Homo sapiens, UniProt Q01543 1-452); conditions: protein: recombinant; tags: N-terminal GST; dsDNA, one strand shown
# T1 sequence: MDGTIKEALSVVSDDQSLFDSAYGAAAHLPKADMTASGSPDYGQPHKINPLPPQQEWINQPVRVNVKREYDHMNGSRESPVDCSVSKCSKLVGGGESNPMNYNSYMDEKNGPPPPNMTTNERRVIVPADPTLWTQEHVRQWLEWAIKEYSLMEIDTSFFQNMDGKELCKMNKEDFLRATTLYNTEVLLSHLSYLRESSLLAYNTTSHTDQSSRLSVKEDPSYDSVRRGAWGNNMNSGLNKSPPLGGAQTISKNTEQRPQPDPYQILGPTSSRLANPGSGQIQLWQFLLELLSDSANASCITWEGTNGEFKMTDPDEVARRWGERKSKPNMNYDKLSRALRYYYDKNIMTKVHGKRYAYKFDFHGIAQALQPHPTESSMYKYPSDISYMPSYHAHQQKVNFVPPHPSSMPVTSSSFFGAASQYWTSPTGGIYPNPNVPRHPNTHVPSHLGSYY
# How it was run: (§1)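 Yeast served to express human transcription factors as GST fusions, which were then captured on glutathione beads and labelled with DNA barcodes. Pooled with a tag-only sample, they were incubated with 200 nmole of a 16-mer random double-stranded DNA library for 30 min at room temperature in Tris/NaCl/DTT/glycerol buffer, washed, crosslinked with 0.1% formaldehyde, ligated by proximity, amplified by PCR and sequenced. Dividing each hexamer's read frequency for a factor by its frequency for the tag-only sample gives the binding signal.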
# ELK1 = target: T2, ELK1 (Homo sapiens, UniProt P19419 1-428); conditions: protein: recombinant; tags: N-terminal GST; dsDNA, one strand shown
# T2 sequence: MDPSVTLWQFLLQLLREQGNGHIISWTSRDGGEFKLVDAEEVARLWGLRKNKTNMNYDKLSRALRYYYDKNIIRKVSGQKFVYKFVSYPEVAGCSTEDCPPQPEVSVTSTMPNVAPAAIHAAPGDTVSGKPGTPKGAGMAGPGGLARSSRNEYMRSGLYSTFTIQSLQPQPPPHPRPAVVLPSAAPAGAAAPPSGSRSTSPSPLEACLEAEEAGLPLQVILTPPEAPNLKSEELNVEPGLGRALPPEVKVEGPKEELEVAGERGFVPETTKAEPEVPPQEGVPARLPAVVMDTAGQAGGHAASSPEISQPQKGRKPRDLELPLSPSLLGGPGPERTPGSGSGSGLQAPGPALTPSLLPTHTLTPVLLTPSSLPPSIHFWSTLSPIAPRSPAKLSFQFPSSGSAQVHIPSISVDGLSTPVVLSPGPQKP
# How it was run: as §1
# GABPA = target: T3, GABPA (Homo sapiens, UniProt Q06546 1-454); conditions: protein: recombinant; tags: N-terminal GST; dsDNA, one strand shown
# T3 sequence: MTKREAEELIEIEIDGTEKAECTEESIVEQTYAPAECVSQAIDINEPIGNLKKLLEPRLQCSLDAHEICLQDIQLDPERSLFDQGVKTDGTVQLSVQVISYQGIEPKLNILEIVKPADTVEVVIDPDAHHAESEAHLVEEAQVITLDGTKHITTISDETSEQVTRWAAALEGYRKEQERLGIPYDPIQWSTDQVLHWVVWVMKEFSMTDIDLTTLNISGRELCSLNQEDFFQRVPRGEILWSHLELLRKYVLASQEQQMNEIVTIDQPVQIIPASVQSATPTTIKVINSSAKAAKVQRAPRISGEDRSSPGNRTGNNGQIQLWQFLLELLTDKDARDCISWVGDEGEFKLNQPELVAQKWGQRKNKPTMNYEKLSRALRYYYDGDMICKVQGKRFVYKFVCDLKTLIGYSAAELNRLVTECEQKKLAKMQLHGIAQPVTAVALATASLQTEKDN
# How it was run: as §1
# ERG = target: T4, ERG (Homo sapiens, UniProt P11308 1-479); conditions: protein: recombinant; tags: N-terminal GST; dsDNA, one strand shown
# T4 sequence: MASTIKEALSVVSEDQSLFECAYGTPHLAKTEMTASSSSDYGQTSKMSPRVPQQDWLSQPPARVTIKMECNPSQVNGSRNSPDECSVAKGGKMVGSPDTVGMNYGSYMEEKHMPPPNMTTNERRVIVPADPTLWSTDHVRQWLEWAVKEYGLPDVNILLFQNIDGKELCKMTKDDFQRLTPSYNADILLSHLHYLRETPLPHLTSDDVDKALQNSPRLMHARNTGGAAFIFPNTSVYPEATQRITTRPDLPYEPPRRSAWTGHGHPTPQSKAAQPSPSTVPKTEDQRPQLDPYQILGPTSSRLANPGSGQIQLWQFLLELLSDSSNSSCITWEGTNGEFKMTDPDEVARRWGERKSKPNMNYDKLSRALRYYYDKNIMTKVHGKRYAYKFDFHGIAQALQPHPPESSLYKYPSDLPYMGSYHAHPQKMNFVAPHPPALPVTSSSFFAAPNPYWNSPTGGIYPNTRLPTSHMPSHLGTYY
# How it was run: as §1
# ELF1 = ELF1 (Homo sapiens, UniProt P32519 1-619); conditions: protein: recombinant; tags: N-terminal GST; dsDNA, one strand shown
# Sequence of ELF1 (P32519 whole entry): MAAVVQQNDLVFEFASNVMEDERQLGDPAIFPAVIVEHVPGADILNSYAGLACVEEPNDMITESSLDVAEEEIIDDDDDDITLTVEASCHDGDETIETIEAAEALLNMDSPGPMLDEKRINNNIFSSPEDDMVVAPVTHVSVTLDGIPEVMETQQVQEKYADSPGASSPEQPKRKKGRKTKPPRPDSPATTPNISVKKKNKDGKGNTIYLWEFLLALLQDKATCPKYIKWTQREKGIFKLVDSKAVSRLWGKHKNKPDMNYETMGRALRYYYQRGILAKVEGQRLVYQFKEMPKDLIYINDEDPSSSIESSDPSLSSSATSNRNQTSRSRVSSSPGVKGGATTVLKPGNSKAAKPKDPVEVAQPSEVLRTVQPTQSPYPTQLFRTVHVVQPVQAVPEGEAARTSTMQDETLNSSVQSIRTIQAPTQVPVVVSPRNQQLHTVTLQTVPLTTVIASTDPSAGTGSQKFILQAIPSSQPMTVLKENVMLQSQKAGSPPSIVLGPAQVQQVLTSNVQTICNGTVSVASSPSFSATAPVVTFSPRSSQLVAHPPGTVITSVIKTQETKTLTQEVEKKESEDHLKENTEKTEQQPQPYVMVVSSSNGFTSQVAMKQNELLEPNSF
# How it was run: as §1
# EHF = target: T5, EHF (Homo sapiens, UniProt Q9NZC4 1-300); conditions: protein: recombinant; tags: N-terminal GST; dsDNA, one strand shown
# T5 sequence: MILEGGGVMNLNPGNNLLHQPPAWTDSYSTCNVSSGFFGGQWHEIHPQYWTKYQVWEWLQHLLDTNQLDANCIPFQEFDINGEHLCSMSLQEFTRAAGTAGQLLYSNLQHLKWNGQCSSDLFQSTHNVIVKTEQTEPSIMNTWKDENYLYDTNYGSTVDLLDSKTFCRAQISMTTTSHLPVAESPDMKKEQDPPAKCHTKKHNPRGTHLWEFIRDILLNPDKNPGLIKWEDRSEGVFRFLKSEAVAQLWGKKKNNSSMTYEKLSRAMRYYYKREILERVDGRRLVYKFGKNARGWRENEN
# How it was run: as §1
# SPI1 = SPI1 (Homo sapiens, UniProt P17947 1-270); conditions: protein: recombinant; tags: N-terminal GST; dsDNA, one strand shown
# How it was run: as §1
# SPIB = SPIB (Homo sapiens, UniProt Q01892 1-262); conditions: protein: recombinant; tags: N-terminal GST; dsDNA, one strand shown
# Sequence of SPIB (Q01892 whole entry): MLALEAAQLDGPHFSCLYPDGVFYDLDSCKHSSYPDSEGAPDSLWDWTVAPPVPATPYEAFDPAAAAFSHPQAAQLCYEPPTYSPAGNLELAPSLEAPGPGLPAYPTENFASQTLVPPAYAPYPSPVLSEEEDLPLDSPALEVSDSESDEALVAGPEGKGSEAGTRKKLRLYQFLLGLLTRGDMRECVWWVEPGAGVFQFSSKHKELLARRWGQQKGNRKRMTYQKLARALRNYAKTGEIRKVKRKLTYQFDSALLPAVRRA
# How it was run: as §1
# ELK3 = target: T6, ELK3 (Homo sapiens, UniProt P41970 1-407); conditions: protein: recombinant; tags: N-terminal GST; dsDNA, one strand shown
# T6 sequence: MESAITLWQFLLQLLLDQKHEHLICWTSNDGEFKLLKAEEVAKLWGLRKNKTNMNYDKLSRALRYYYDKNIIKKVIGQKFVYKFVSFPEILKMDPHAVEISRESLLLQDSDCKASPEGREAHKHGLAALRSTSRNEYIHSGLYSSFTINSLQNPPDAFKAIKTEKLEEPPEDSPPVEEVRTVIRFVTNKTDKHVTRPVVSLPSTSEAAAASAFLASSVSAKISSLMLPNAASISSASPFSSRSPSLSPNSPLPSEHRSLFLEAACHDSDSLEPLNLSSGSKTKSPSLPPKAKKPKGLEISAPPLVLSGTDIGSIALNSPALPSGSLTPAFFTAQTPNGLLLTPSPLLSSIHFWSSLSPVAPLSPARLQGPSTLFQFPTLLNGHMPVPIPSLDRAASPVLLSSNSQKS
# How it was run: as §1
# FEV = target: T7, FEV (Homo sapiens, UniProt Q99581 1-238); conditions: protein: recombinant; tags: N-terminal GST; dsDNA, one strand shown
# T7 sequence: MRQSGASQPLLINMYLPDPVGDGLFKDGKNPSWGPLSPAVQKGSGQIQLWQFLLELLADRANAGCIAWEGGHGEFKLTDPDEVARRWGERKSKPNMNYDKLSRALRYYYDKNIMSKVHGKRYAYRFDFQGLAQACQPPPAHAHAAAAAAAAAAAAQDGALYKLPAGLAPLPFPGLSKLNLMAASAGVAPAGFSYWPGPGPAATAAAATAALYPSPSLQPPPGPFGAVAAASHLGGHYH
# How it was run: as §1
# ETV5 = ETV5 (Homo sapiens, UniProt P41161 1-510); conditions: protein: recombinant; tags: N-terminal GST; dsDNA, one strand shown
# Sequence of ETV5 (P41161 whole entry): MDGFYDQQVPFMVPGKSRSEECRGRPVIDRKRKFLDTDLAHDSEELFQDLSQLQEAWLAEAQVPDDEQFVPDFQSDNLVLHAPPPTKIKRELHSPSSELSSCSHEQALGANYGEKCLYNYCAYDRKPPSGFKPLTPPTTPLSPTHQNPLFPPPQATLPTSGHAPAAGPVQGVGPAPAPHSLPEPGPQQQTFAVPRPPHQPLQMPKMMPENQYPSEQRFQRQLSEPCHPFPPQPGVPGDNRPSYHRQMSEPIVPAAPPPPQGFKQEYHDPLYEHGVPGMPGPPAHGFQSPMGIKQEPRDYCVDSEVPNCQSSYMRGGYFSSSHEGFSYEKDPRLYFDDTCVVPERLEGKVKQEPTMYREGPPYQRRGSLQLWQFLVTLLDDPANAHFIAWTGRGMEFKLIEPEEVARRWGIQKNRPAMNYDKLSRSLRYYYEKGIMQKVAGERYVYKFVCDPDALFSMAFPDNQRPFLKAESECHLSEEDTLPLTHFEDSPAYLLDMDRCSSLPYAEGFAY
# How it was run: as §1
# HSF1 = HSF1 (Homo sapiens, UniProt Q00613 1-529); conditions: protein: recombinant; tags: N-terminal GST; chain copies: 3; dsDNA, one strand shown
# Sequence of HSF1 (Q00613 whole entry): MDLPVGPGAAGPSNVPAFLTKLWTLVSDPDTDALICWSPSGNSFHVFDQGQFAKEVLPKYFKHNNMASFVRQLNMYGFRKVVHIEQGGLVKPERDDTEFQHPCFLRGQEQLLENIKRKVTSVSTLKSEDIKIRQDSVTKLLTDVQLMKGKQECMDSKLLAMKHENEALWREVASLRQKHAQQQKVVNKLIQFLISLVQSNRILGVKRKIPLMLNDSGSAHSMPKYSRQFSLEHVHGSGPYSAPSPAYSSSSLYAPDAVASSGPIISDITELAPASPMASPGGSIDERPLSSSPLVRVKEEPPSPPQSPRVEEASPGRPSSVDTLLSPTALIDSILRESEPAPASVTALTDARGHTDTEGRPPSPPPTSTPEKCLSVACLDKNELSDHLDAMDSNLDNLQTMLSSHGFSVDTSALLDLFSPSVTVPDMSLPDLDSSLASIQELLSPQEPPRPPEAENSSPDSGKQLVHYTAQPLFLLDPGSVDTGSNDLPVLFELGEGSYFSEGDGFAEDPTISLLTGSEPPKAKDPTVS
# How it was run: as §1
# SPIC = target: T8, SPIC (Homo sapiens, UniProt Q8N5J4 1-248); conditions: protein: recombinant; tags: N-terminal GST; dsDNA, one strand shown
# T8 sequence: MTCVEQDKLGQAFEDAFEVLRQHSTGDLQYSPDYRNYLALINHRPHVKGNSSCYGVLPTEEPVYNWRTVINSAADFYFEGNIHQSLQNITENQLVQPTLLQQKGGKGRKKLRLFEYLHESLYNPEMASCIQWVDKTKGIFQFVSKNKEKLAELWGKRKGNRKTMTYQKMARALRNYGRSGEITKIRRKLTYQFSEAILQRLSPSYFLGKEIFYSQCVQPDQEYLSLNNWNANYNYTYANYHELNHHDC
# How it was run: as §1
# ELF4 = ELF4 (Homo sapiens, UniProt Q99607 1-663); conditions: protein: recombinant; tags: N-terminal GST; dsDNA, one strand shown
# Sequence of ELF4 (Q99607 whole entry): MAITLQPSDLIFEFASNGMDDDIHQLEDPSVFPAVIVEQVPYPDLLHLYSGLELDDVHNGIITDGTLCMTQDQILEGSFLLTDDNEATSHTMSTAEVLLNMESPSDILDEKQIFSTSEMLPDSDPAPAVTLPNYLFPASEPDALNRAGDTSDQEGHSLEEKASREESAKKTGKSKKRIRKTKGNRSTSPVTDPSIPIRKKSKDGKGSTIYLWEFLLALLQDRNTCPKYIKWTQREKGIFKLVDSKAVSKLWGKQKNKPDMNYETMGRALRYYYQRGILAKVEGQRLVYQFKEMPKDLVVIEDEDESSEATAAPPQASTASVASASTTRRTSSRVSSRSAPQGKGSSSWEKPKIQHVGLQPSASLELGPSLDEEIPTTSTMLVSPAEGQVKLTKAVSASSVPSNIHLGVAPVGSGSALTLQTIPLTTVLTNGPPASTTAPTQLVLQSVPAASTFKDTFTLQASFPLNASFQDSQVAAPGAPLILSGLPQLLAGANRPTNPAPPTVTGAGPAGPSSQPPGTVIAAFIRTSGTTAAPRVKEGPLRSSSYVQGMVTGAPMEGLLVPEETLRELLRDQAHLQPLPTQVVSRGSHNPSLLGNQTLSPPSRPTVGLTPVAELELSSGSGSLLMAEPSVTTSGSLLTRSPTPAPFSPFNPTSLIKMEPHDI
# How it was run: as §1
# ELK4 = target: T9, ELK4 (Homo sapiens, UniProt P28324-2 1-405); conditions: protein: recombinant; tags: N-terminal GST; dsDNA, one strand shown
# T9 sequence: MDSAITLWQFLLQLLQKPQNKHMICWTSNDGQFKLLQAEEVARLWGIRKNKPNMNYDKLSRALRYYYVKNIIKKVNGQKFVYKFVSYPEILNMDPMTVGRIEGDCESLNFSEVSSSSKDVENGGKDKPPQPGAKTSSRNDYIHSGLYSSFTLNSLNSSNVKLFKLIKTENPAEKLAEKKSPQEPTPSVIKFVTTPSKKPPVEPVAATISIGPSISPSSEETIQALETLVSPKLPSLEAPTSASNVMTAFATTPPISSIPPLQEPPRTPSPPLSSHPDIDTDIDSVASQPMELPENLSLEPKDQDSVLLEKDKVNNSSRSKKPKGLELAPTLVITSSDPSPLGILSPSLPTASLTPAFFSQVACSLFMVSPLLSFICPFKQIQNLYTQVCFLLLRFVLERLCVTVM
# How it was run: as §1
# ETV2 = target: T10, ETV2 (Homo sapiens, UniProt O00321 1-342); conditions: protein: recombinant; tags: N-terminal GST; dsDNA, one strand shown
# T10 sequence: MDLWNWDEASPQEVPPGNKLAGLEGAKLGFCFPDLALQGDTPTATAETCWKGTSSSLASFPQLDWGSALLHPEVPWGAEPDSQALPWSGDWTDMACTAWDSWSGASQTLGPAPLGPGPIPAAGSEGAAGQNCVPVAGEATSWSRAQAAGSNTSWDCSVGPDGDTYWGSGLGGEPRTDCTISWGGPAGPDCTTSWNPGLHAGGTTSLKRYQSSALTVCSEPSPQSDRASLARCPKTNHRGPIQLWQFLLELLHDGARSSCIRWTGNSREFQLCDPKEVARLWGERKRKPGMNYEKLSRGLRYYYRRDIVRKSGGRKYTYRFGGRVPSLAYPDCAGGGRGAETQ
# How it was run: as §1
# ELF3 = target: T11, ELF3 (Homo sapiens, UniProt P78545 1-371); conditions: protein: recombinant; tags: N-terminal GST; dsDNA, one strand shown
# T11 sequence: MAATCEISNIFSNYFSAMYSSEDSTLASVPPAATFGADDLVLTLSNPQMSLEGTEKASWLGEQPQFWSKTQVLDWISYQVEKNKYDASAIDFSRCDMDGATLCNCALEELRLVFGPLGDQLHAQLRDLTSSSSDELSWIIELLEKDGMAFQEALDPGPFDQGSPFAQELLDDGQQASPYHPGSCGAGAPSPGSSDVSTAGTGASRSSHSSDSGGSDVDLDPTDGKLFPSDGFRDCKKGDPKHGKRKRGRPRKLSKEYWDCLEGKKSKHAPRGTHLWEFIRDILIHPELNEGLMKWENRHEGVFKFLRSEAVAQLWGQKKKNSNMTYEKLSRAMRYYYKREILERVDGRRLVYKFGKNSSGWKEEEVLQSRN
# How it was run: as §1
# CRX = CRX (Homo sapiens, UniProt O43186 1-299); conditions: protein: recombinant; tags: N-terminal GST; dsDNA, one strand shown
# Sequence of CRX (O43186 whole entry): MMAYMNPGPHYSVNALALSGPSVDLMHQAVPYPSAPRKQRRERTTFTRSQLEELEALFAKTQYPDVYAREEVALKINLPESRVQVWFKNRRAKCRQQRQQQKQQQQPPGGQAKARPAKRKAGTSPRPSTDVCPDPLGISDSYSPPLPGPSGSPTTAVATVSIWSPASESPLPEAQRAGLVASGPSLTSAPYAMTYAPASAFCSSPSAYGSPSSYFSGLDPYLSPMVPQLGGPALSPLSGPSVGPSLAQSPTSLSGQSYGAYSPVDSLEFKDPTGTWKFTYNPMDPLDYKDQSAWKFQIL
# How it was run: as §1
# ETV1 = ETV1 (Homo sapiens, UniProt P50549 1-477); conditions: protein: recombinant; tags: N-terminal GST; dsDNA, one strand shown
# Sequence of ETV1 (P50549 whole entry): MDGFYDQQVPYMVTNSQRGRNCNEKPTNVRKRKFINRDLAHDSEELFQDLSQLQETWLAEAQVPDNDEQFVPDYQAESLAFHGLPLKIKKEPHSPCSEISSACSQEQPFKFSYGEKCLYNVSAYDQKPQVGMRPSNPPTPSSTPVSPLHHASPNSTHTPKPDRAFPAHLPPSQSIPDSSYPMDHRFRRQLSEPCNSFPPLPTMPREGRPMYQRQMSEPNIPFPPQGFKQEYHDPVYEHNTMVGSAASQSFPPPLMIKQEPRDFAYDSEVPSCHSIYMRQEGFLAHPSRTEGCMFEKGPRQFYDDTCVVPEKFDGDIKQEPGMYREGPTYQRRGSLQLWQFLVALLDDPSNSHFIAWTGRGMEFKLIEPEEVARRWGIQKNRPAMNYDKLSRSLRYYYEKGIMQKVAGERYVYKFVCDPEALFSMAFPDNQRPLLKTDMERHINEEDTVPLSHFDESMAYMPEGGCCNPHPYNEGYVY
# How it was run: as §1
sequence,measurement,setting,value
CTGCTT,binding signal,FLI1,"1.69 fold enrichment (6-mer frequency, TF over GST control)"
same,binding signal,ELK1,"1.57 fold enrichment (6-mer frequency, TF over GST control)"
same,binding signal,GABPA,"1.59 fold enrichment (6-mer frequency, TF over GST control)"
same,binding signal,ERG,"1.6 fold enrichment (6-mer frequency, TF over GST control)"
same,binding signal,ELF1,"1.65 fold enrichment (6-mer frequency, TF over GST control)"
same,binding signal,EHF,"1.88 fold enrichment (6-mer frequency, TF over GST control)"
same,binding signal,SPI1,"1.75 fold enrichment (6-mer frequency, TF over GST control)"
same,binding signal,SPIB,"1.54 fold enrichment (6-mer frequency, TF over GST control)"
same,binding signal,ELK3,"1.58 fold enrichment (6-mer frequency, TF over GST control)"
same,binding signal,FEV,"1.8 fold enrichment (6-mer frequency, TF over GST control)"
same,binding signal,ETV5,"1.66 fold enrichment (6-mer frequency, TF over GST control)"
same,binding signal,HSF1,"1.53 fold enrichment (6-mer frequency, TF over GST control)"
same,binding signal,SPIC,"1.8 fold enrichment (6-mer frequency, TF over GST control)"
same,binding signal,ELF4,"1.68 fold enrichment (6-mer frequency, TF over GST control)"
same,binding signal,ELK4,"1.88 fold enrichment (6-mer frequency, TF over GST control)"
same,binding signal,ETV2,"1.93 fold enrichment (6-mer frequency, TF over GST control)"
same,binding signal,ELF3,"1.28 fold enrichment (6-mer frequency, TF over GST control)"
same,binding signal,CRX,"1.69 fold enrichment (6-mer frequency, TF over GST control)"
same,binding signal,ETV1,"1.73 fold enrichment (6-mer frequency, TF over GST control)"
